In PubChem BioAssay AID504652 (National Center for Advancing Translational Sciences (NCATS), 2011):
About 11,000 (3.1%) of roughly 360,000 compounds were called active. What follows is part of a selection rich in actives, with near analogues and random picks from the rest. Values without a mark were called inactive. Rule as the data show it: active = activity change below about -30%; inactive = the rest.

target: D(1A) dopamine receptor (Homo sapiens) (UniProt P21728); test: Antagonist of Human D 1 Dopamine Receptor: qHTS; conditions: HEK293 TREx D1 cells, calcium flux, dopamine EC80; at 10 µM; stronger effect = lower value
Procedure, shortened: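 Compound effects on dopamine-evoked calcium signalling were measured in tetracycline-induced HEK293 Trex D1 cells. Dopamine at EC80 followed a 180 s compound pre-read, and fluorescence was tracked kinetically for 180 s more.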
% is scaled to controls: 0 for no effect and ±100 for the full control effect.

Chain of D(1A) dopamine receptor (Homo sapiens) (P21728 whole entry, looked up): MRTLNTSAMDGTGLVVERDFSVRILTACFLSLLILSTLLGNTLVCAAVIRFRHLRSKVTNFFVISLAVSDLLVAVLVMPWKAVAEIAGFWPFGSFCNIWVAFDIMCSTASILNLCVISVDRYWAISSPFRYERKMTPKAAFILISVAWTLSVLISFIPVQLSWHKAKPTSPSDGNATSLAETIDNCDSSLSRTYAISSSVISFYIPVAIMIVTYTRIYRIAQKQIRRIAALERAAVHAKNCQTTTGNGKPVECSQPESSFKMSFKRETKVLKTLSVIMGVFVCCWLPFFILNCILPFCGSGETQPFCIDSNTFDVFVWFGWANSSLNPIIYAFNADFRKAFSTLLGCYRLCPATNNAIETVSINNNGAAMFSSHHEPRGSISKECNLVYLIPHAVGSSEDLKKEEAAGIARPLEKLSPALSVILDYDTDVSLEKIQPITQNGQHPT

Compound | activity change, negative = inhibition
COc1cc(OC)cc(C(=O)Nc2c(C(=O)Nc3ccc(F)cc3)oc3ccccc23)c1 | -9.05%
Cc1cccc(NC(=O)CN(c2ccc(C(C)C)cc2)S(=O)(=O)c2c(C)nn(C)c2C)c1C | -5.46%
COc1ccccc1/C=C/c1nc(C#N)c(NC(C)c2ccccc2)o1 (centres undefined) | 4.56%
COc1ccccc1OCc1ccc(C(=O)NC(C)c2ccccc2)o1 (centres undefined) | 10.5%
Cc1ccc2nc(/C(C#N)=C/c3ccccc3F)[nH]c2c1 | 2.38%
COc1cc(NC(=O)Nc2ccc(C)cc2)cc([N+](=O)[O-])c1 | -3.95%
CC(CNC(=O)c1nnc(Cc2cccc(F)c2)o1)c1ccccc1 (centres undefined) | 0.636%
O=C(OCC(=O)N1CCc2ccccc21)c1ccc([N+](=O)[O-])cc1 | -13%
CCC(=O)N1CCN=C1SCc1ccc(F)cc1 | -8.09%
Cc1cccc(N2CCN(C3=C(c4ccccc4)C(=O)c4ccccc43)CC2)c1C | 18%
COC(=O)c1ccc(NC(=O)c2cccc3c2C(=O)N(C2CCCCC2)C3)cc1 | -12%
CCCCOc1ccc(CSC(=N)N)cc1[N+](=O)[O-] | 25.1%
CCOC(=O)c1cc2c(=O)n3ccccc3nc2n(CC2CCCO2)c1=NC(=O)c1ccc(C(C)(C)C)cc1 (centres undefined) | -30.2% (active)
COC(=O)c1ccccc1NC(=O)CSc1nnnn1C | -7.79%
O=C(NCC1CCCO1)c1ccc(S(=O)(=O)Nc2ccc(F)cc2)cc1 (centres undefined) | -8.93%
CCOc1ccc(CCNC(=O)Nc2ccccc2)cc1OCC | 14.7%
Cc1ccc(Nc2c3c(nc4ccccc24)CCC3)cc1 | -39.1% (active)
Cc1ccc(C)c(N2CCN(C(=O)Cc3c(C(=O)O)c(C)cn3C)CC2)c1 | 3.31%
CC(C)CNC(=S)Nc1ccc(F)cc1 | 12.4%
CC1CCN(C(=S)c2cccc([N+](=O)[O-])c2)CC1 | -12.4%
Cc1cccc(N2CCN(C(=O)c3cnc(N4CCCC4)nc3C)CC2)c1C | 10%
O=C(O)C1C2C=CC(C2)C1C(=O)N1CCN(CCO)CC1 (centres undefined) | -46.7% (active)
OCC1(CCc2ccccc2)CCN(Cc2ccc3nsnc3c2)CC1 | -86% (active)

Compound | activity change, negative = inhibition
CN1CCN(C(=O)/C(=C\c2cccs2)NC(=O)c2cccs2)CC1 | -40.4% (active)
O=S(=O)(NCC(c1ccccc1)N1CCc2ccccc21)c1ccccc1 (centres undefined) | 6.46%
CC(=O)c1ccc(NC(=O)CSc2c(C(C)C)cnc3c2c(=O)n(C)c(=O)n3C)cc1 | 1.89%
CC(=O)Oc1ccccc1C(=O)Nc1ncc([N+](=O)[O-])s1 | -33.9% (active)
Cn1c(CNc2nc(-c3ccccc3)cs2)nnc1SCC(=O)c1ccccc1 | -24.4%
Cc1nn(CCOc2ccccc2)c(=O)n1-c1ccccc1F | -11.9%
Cc1cccc(NC(=O)N2CCC(CN3CCc4ccccc4C3)CC2)c1C | 3.23%
O=C(CSc1cn(CC(=O)N2CCOCC2)c2ccccc12)Nc1ccccc1 | 11.6%
CCOc1ccc(S(=O)(=O)N2CCCCCC2)c2ccccc12 | 1.18%
Cc1ccc(CN2CCC(CNC(=O)c3cnn(-c4ccc(C)cc4)c3C3CCN(C(=O)OC(C)(C)C)CC3)CC2)cc1 | 1.49%
COc1cccc(CNS(=O)(=O)c2ccc3c(c2)CC(C)N3C(C)=O)c1 (centres undefined) | -35% (active)
CCOc1ccc(C2C(C(=O)Nc3ccc(Cl)cc3)=C(C)Nc3nc(C(F)(F)F)nn32)cc1 (centres undefined) | 10.7%
CCOC(=O)c1ccc(NC(=O)CCS(=O)(=O)c2ccc3c(c2)oc(=O)n3C)cc1 | -34.1% (active)
Cc1cccc(NC(=O)CSc2nnc(CNC(=O)c3cccc(C)c3)n2-c2ccccc2)c1 | -12.8%
O=C(CSc1nnc(Nc2ccccc2)s1)Nc1cccnc1Cl | -65.7% (active)
COc1ccc(-n2c(C)nc3c(cnn3-c3ccc(F)cc3)c2=O)cc1 | -26.8%
Cc1ccc(C)c(Cn2c(=O)n(CCC(=O)NCc3ccc4c(c3)OCO4)c(=O)c3sccc32)c1 | -5.56%
COC(=O)c1ccc(COc2cc([N+](=O)[O-])cc3cccnc23)cc1 | -0.242%
COc1cc(NC(=O)Cn2nc(-c3ccc(C)c(C)c3)ccc2=O)cc(OC)c1 | -2.73%
Nc1cccc(-c2cc(-c3ccccc3)nc(-c3cccc(N)c3)n2)c1 | -35% (active)
Cc1ccc(CNC(=O)CSC2=Nc3ccccc3C3=NC(C)C(=O)N23)cc1 (centres undefined) | -1.57%
CCc1cccc(C)c1Nc1c(-c2ccc(N(C)C)cc2)nc2ncccn12 | 6.48%
Cc1ccc(NC2=C(c3ccc(C(F)(F)F)cc3)C(=O)c3ccccc32)cc1F | -32.9% (active)

Compound | activity change, negative = inhibition
Cc1ccc(C(=O)NC(=S)Nc2ccc(N3CCOCC3)cc2)cc1 | -12.4%
O=C(OCc1cc(=O)n2nc(C3CC3)sc2n1)c1ccccc1Cl | -4.47%
O=C(NNC(=O)c1ccc(-n2cncn2)c([N+](=O)[O-])c1)c1ccccc1 | -5.21%
CCOC(=O)c1cn(CC)c2cc(F)c(F)cc2c1=O | -74.1% (active)
COc1cccc(-c2nc(CS(=O)(=O)CC(=O)N3CCN(c4cc(C)ccc4C)CC3)c(C)o2)c1 | -16.9%
COc1cccc(Cn2cc(/C=N/NC(=O)c3cc(O)cc(O)c3)c3ccccc32)c1 | 3.21%
O=C(Nc1ccc(C(=O)OCc2cc(=O)n3nc(C4CC4)sc3n2)cc1)c1ccc(F)cc1 | 4.99%
COc1ccc(CNC(=O)c2cc3cccc(OC)c3oc2=O)cc1 | -1.99%
COC(=O)c1nc(NC(=O)c2ccc(C(C)(C)C)cc2)n[nH]1 | -14.1%
CC(C)(C)C(=O)NCCCNc1ccc([N+](=O)[O-])cc1 | -35.6% (active)
Cc1ccc(C(=O)Nc2nc(N)n(-c3ccccc3)n2)cc1 | -1.57%
CCc1ccc(C(CNc2nc(C(F)(F)F)nc3ccccc23)N(C)C)cc1 (centres undefined) | 26.8%
Cc1cccc(OCC(=O)NCC(=O)N/N=C/c2ccc(N(C)C)cc2)c1 | -31.7% (active)
CC(=O)N1C(=O)/C(=C2\SC(=S)N(NC(=O)c3ccc(O)cc3)C2=O)c2ccccc21 | 2.62%
CN1CCN(C(=O)/C(=C\c2ccc3c(c2)OCO3)NC(=O)c2cccs2)CC1 | -1.26%
O=C(CN1C(=O)COc2ccc(S(=O)(=O)N3CCOCC3)cc21)N1CCN(c2cccc(Cl)c2)CC1 | -5.01%
O=C(NCCCN1CCN(c2cccc(Cl)c2)CC1)c1nnc(Cc2ccc(F)cc2Cl)o1 | -33.5% (active)
CCS(=O)(=O)N1CCC(n2c(C)nc3cccnc32)CC1 | 12.3%
CC(Nc1nc(N2CCCC2)nc2ccccc12)c1ccccc1 (centres undefined) | -25.4%
COc1cccc(-c2nnc(SCC(=O)N3CCC(C)CC3)o2)c1 | 2.47%
CC(C)c1ccc(NC(=O)Cn2c3ncccc3c(=O)n2-c2ccccc2)cc1 | -16.2%
CCCCCCCCCCCC(=O)O | -4.71%
COc1ccccc1N1CCN(c2ccc(=O)n(CC(=O)NCc3ccc(OC(C)C)cc3)n2)CC1 | 23.5%

Compound | activity change, negative = inhibition
CCOC(=O)c1ccc(NC(=O)C2CCN(S(=O)(=O)c3ccc4c(c3)CCCC(=O)N4)CC2)cc1 | 2.67%
Cc1ccc(C)c(S(=O)(=O)n2nc(C)c(S(=O)(=O)N3CCC(C)CC3)c2C)c1 | 6.24%
CCc1ccc(NC(=O)CN2C(=O)C(c3ccccc3)=NC23CCCCCC3)cc1 | -6.53%
Cn1nnnc1SCC(=O)Nc1ccccc1C(=O)NC1CC1 | -31.5% (active)
COc1ccccc1CNS(=O)(=O)c1ccc(C)cc1 | -13.9%
CC(C)C(NC(=O)c1cccc(S(=O)(=O)N2CCOCC2)c1)C(=O)NCCc1ccccn1 (centres undefined) | 10.6%
Fc1ccc2[nH]c3c(N4CCSCC4)ncnc3c2c1 | -30.2% (active)
O=C(NC1CCCCC1)c1ccc2c(c1)N(Cc1ccc(Cl)cc1)C(=O)c1ccccc1S2=O (centres undefined) | -15.6%
CCOc1ccc2oc(=O)cc(CN3CCN(C(=O)c4ccc(F)cc4)CC3)c2c1 | -25%
COc1cccc(CNC(=O)C2CCC(CNS(=O)(=O)c3cccs3)CC2)c1 (centres undefined) | -1.65%
Cc1ccc(NC(=O)Nc2ccc3oc(C)nc3c2)cc1 | -1.61%
CCCSC(=S)NC1CCS(=O)(=O)C1 (centres undefined) | -7.48%
COC(=O)C1=CN(C)C=C(C(=O)OC)C1c1ccc(Cl)cc1Cl | -50.3% (active)
COc1ccc(S(=O)(=O)N2CCOCC2)c(C)c1C | -50.9% (active)
CCOC(=O)N1CCN(S(=O)(=O)c2ccc(Br)cc2)CC1 | -1.63%
CCC(=O)N1CCc2cc(CNC(=O)Nc3ccccc3Cl)ccc21 | 8.55%
Cc1cccc(CNC(=O)c2cnc3sc(N4CCCCC4)nn3c2=O)c1 | 1.97%
CCOC(=O)c1cc2c(=O)n3ccccc3nc2n(CC2CCCO2)c1=NC(=O)c1ccccc1Br (centres undefined) | 4.67%
Cc1ccc(C(=O)NC2CC(C)(C)NC(C)(C)C2)c(C)c1 | -9.44%
O=C(Nc1ccc2nc(SCCOc3ccccc3)sc2c1)c1ccco1 | -3.21%
